NPC1 prom act: activates the NPC1 promoter; 320,000 compounds, 2.4% hits; Potency, µM (doses to about 9.22 µM), without a hit: at the top dose activation, most hits filed as activators; Huh7 NPC1 promoter luciferase reporter, 24 h; AID 485313; also: % of control where 0% means no effect; nearly all actives have a fitted effect of over 60% in size
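Stable NPC1-promoter luciferase Huh7 line; cpd (DMSO) 24 h, 37 °C, 5% CO2; Amplite luciferase reagent 10 min RT; luminescence readout. qHTS format.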
Rab9 prom act: activators of Rab9 promoter | Huh7 Rab9 promoter-luciferase reporter, luminescence, 24 h | Potency, µM (titrated, usually from 9.22 µM), for inactives: top-dose activation, negative = inhibition, most hits filed as activators | AID 485297 | 320,000 compounds, 2.8% hits; also: % of control where 0% means no effect; nearly all actives have a fitted effect of over 60% in size
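Using Huh7 cells stably transfected with Rab9 promoter–luciferase, compounds were incubated 24 h at 37 °C, 5% CO2; luciferase luminescence was read 10 min after reagent addition.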
SMN2 splice enh: enhancers of SMN2 splice variant expression; HEK293 SMN2-luciferase splicing reporter, luminescence, 30-36 h; Potency, µM (highest dose often 46.1 µM), without a hit: at the top dose activity change, positive = activation, actives largely listed as activators; 210,000 compounds, 2.8% hits; AID 1458; also: % of control where 0% means no effect; nearly all actives have a fitted effect of over 55% in size
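HEK293 cells carry an SMN2 minigene-luciferase reporter in which exon 7 inclusion puts luciferase in frame. Cells were seeded at 2000 cells/well, attached for 10-12 hours, then exposed to compounds for 30-36 hours at 37C before ONE-Glo luminescence.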
FLuc modulator: counter-screen for miR-21 project: firefly luciferase inhibitors or activators. Potency, µM (top dose mostly 57.5 µM), inactives show at the highest dose activity change, negative = inhibition, usual class: inhibitors. purified FLuc, Km substrates, luminescence inhibition. 360,000 compounds, 6.9% hits;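 also: plate controls were vehicle for no effect and reference inhibitor for full effect; nearly all actives have a fitted effect of over 55% in size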
Target sequence (P08659 whole entry, looked up): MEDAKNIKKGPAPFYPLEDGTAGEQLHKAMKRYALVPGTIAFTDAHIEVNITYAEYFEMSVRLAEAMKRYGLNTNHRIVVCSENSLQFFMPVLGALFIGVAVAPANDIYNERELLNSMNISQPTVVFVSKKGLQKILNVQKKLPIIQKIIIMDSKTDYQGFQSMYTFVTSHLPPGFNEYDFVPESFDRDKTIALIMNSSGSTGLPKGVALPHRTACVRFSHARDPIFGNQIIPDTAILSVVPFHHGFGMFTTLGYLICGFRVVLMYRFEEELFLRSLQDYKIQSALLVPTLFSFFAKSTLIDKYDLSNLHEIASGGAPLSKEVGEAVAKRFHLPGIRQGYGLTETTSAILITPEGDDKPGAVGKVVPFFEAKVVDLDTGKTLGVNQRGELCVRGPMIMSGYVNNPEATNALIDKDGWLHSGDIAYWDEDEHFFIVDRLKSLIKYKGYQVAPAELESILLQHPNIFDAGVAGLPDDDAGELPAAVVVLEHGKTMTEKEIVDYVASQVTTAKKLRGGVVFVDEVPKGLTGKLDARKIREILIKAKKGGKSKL
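Purified P. pyralis luciferase (10nM final) with 10uM D-luciferin and 10uM ATP (Km levels) in 50mM Tris acetate pH 7.5, 10mM Mg acetate, 0.01% Tween-20, 0.05% BSA; qHTS 6-point titration, ~60 µM downward; luminescence read.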
ELG1 genotox: inducers of genotoxicity in HEK293T ELG1-luciferase cells; Potency, µM (series often up to 46 µM), for inactives: top-dose activity change, positive = activation, most hits filed as activators; 330,000 compounds, 1.3% hits; HEK293T ELG1-luciferase reporter, luminescence, 16 h; also: % of control where 0% means no effect; nearly all actives have a fitted effect of over 60% in size
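Step 1: seed 2,000 HEK293T ELG1-luciferase cells per well. Step 2: add compound or DMSO, incubate 16 hr at 37 °C. Step 3: ONE-Glo, 30 min at room temperature, read luminescence.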
KinaseGlo FLuc: Kinase-Glo luciferase inhibition (counter-screen); Kinase-Glo luciferase, ATP luminescence, 8 min; AID 1379; Q27757; 200,000 compounds, 0.28% hits; Potency, µM (series often up to 38.3 µM), for inactives: top-dose activity change, negative = inhibition, most hits filed as inhibitors; also: % is scaled to controls: 0 for no effect and ±100 for the full control effect; nearly all actives have a fitted effect of over 60% in size
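Luminescence was the read-out, taken after 8-minute incubation at ambient temperature. Luciferase turned over luciferin with 10 uM ATP in imidazole pH 7.2 buffer containing KCl, MgCl2, Tween 20 and BSA.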
* marks the source's active call; other numbers are inactive results; u = inconclusive; x = not tested or not shown; [ ] = remark or other dose. Only some compounds are listed: those with a hit (about 7.4% of all), similar ones and a draw of the others. Calls follow the shape of the dose curve; as a rule, active = well fitted curve in the direction sought with a large enough effect; inconclusive = small, poorly fitted or top-dose-only effect, or another doubt; inactive = no such curve, though single readings can be large; an effect the other way counts as inactive or inconclusive. Potency is read from the fitted curve at half-maximal effect.

SMILES	NPC1 prom act	Rab9 prom act	SMN2 splice enh	FLuc modulator	ELG1 genotox	KinaseGlo FLuc
COCCNC(=O)c1c(NC(=O)c2cc(=O)c3cc(C)cc(C)c3o2)sc2c1CCCC2	x	x	-1.8%	-1.7%	x	x
O=c1c(=Nc2ccccc2O)c(=O)c2ccccc12	u	3.55µM*	11.2µM*	-18.7%	u	-1.9%
CCN1/C(=C\C(=S)Nc2ccccc2)Sc2ccccc21	u	2.82µM*	u	13.5µM*	u	0.7%
CN1CCN(C(=O)c2ccc3c(c2)N(Cc2ccc(Cl)cc2)C(=O)c2ccccc2S3(=O)=O)CC1	x	x	1.3%	0.0%	x	x
Cc1cccc(-c2nc3c(cnn3-c3ccccc3)c(=O)n2-c2cccc(Cl)c2)c1	x	x	-4.9%	-11.7%	x	x
COc1ccccc1N=CC=C1OC(C)(C)C(C)(C)O1	-8.3%	-1.5%	10.1%	-0.6%	1.8%	13.1%
CN=c1c([N+](=O)[O-])nn(-c2ccc3c(c2)OCCO3)n1O	20.0%	u	-9.6%	-13.8%	u	-1.0%
Cc1ccc(-n2ncc3c(NC4CCCC4)ncnc32)cc1	x	x	x	0.379µM*	x	x
O=C(NN=C1CCCCCC1)C(=O)Nc1cccc(Br)c1	18.0%	22.6%	-1.9%[1.84 µM]	6.01µM*	17.2%	0.0%
COc1cccc(/C=C/c2ccc3cccc(O)c3n2)c1	u	17.1%	x	1.51µM*	23.1µM*	x
O=C1/C(=C\c2ccco2)SC(=S)N1c1ccc(O)cc1	10.2%	11.2%	-8.8%	u	-2.1%	0.0%
O=C(c1ccccc1)C1O[C@H]1c1ccccc1 (stereo not given in full)	x	x	0.3%	x	x	-0.1%
Cn1c(=O)c(=O)n(C)c2cc(N3CCCC3)c(NC(=O)c3ccccc3F)cc21	x	x	3.4%	-0.6%	x	x
COc1ccccc1C(=O)N/C(N)=N/c1nc2ccccc2o1	u	u	20.4%	u	16.1%	-1.8%
Cn1cnc([N+](=O)[O-])c1SCC(=O)O	x	x	-6.4%[9.22 µM]	x	x	-4.9%[7.66 µM]
N#Cc1nc(-c2ccc(F)cc2)oc1NCc1ccco1	11.7%	14.6%	x	u	5.4%	x
COc1ccccc1CCc1nnc(CCC(=O)N(C)Cc2ccncc2C)o1	-0.5%	1.7%	x	2.4%	-0.9%	2.9%
O=C(Nc1ccc2oc(-c3cc(Br)ccc3Cl)nc2c1)c1cc2ccccc2o1	x	x	-4.9%	0.9%	x	x
O=C(NCCc1ccccc1)c1ccc(Nc2nc3ccccc3n3nnnc23)cc1	x	x	-8.3%	3.8%	x	x
Cc1ccc(COC(=O)c2ccc3ccccc3n2)cc1	-0.4%	4.5%	x	15.1µM*	1.6%	x
Cc1cc(=O)n(CC(=O)NCc2ccc(OC(C)C)cc2)c2c1c(C)nn2-c1cccc(F)c1	x	x	x	-6.0%	x	x
C/C(=N\NC(=O)c1nn(C)cc1Br)c1ccncc1	9.0%	16.6%	6.9%	-23.3%	-1.8%	-12.8%
CC(=O)N1CCc2c(sc(NC(=O)c3ccc([N+](=O)[O-])o3)c2C#N)C1	u	3.98µM*	11.2µM*	u	u	-20.0%
COc1ccc(-c2cn3ccc4ccccc4c3n2)cc1	u	u	3.16µM*	0.953µM*	1.16µM*	-22.9%
Clc1ccc(/C=C\c2nccc3c2[nH]c2ccccc23)cc1	27.3%	21.2%	10.4%	3.79µM*	17.4%	-1.5%
SMILES	NPC1 prom act	Rab9 prom act	SMN2 splice enh	FLuc modulator	ELG1 genotox	KinaseGlo FLuc
Nc1nc(-c2ccccc2Br)cs1	-3.5%	0.3%	20.3%	-11.5%	-2.5%	2.1%
Cc1ccc(-n2nnc(-c3nccn3C)n2)cc1	0.501µM*	0.355µM*	x	1.35µM*	1.83µM*	x
COc1ccccc1-c1ccc2ncnc(N(C)C)c2c1	x	x	-8.2%	x	x	-4.4%
O=C(N/N=C/c1ccc(O)cc1)c1ccncc1	-1.2%	-3.0%[1.84 µM]	x	-19.6%	-0.8%	x
Cc1ccc(NS(=O)(=O)c2ccc3c(c2)N(C)C(=O)CC(=O)N3C)cc1Cl	x	x	x	-9.0%	x	x
C(=N\Nc1ncnc2sc3c(c12)CCC3)/c1cccs1	-7.2%	-1.1%	-47.1%	-19.5%	-6.3%	5.6%
CCCC[C@@H](C=O)NC(=O)[C@H](CC(C)C)NC(=O)[C@H](CC(C)C)NC(C)=O	x	x	-93.9%	x	x	1.2%[39.9 µM]
CC(=O)Oc1ccc(/C=C2/C(=O)N(c3ccccc3)N=C2C)cc1	-2.7%	1.8%	x	23.9µM*	1.5%	x
N/C(=N\OC(=O)Nc1ccc(Cl)cc1)c1ncc(C(F)(F)F)cc1Cl	-2.3%	1.5%	-5.2%	u	u	5.1%
O=S(=O)(c1ccc(Br)cc1)N1CCn2cccc2C1c1ccc(Br)cc1 (stereo not given)	x	x	x	0.1%	x	x
CC(=O)NN1C(=O)/C(=C\c2ccc(C)cc2)SC1=S	-1.1%	0.1%	-17.9%	u	-1.3%	-4.1%
Cc1cc(NCc2ccccn2)n2nc(C)c(-c3ccc(Cl)cc3)c2n1	-10.6%	-31.9%	x	u	-11.0%	x
CN(C)CCn1c(=S)[nH]c2ccccc2c1=O	14.4%	0.8%	11.4%	0.3%	5.3%	-0.8%
COc1ccc(-c2cc(C(=O)Nc3ccc(S(=O)(=O)Nc4onc(C)c4C)cc3)c3ccccc3n2)cc1OC	8.2%	8.9%	x	13.5µM*	1.6%	x
COc1ccc(-c2cc(C(=O)NC(C)c3ccccn3)c3ccccc3n2)cc1OC (stereo not given)	-1.4%	-6.3%	x	7.57µM*	-4.4%	x
Cc1ccccc1-c1noc(-c2ccc(O)cc2)n1	u	29.4%	u	4.78µM*	u	-25.5%
COc1ccc(-c2nnn(Cc3ccccc3)n2)cc1	u	3.16µM*	x	21.3µM*	u	x
COc1ccc(OC)c2nc(-c3ccc4c(c3)OCO4)ccc12	1.41µM*	1.41µM*	x	1.9µM*	4.61µM*	x
CN/N=C(\Cc1nc2ccccc2[nH]1)c1ccc([N+](=O)[O-])cc1	u	u	u	16.9µM*	12.9%	-4.0%
COc1cc(NC(=O)c2cnc(N)s2)cc(C(=O)Nc2cccc(C(F)(F)F)c2)c1	12.6%	11.0%	x	12µM*	-2.5%	x
CCCCN1CC(c2nc3ccccc3n2CCCCOc2ccc(C)c(C)c2)CC1=O (stereo not given)	x	x	x	0.1%	x	x
CCOC(=O)c1c(N)sc(C(=O)Nc2ccc3c(c2)OCO3)c1C	0.316µM*	0.1µM*	-42.9%	0.426µM*	0.366µM*	4.47µM*
Fc1ccc(-c2nnc(Cc3nnc(-c4ccc(F)cc4)o3)o2)cc1	-2.2%	0.3%	-5.2%	-1.5%	-0.6%	10.3%
O=C(Nc1nc2ccc(SC(F)F)cc2s1)c1ccc(NS(=O)(=O)c2ccc(F)c(F)c2)cc1	13.4%	24.7%	-4.0%	15.1µM*	-2.8%	2.8%
CNc1nc(N2CCc3ccccc32)ncc1F	2.51µM*	2.24µM*	u	5.36µM*	u	-28.4%
O=c1c2ccccc2sn1-c1nccs1	0.8%	-0.5%	6.1%	8.49µM*	-2.6%	-11.6%
COc1ccc(C(=O)Nc2nnc(C)s2)cc1	x	x	11.2µM*	13.5µM*	x	x
COc1ccc(CCn2nnnc2C2(c3ccc(C)cc3)CC2)cc1	-1.9%[46.1 µM]	-11.2%[46.1 µM]	x	x	x	x
